# Results taken from the supplement of paper PMC8728848.
# The entries come from a sample that favours the strongest signals as a whole.
# Legend:
# Test in all cases: glycan array binding signal (z-score within array); higher = stronger binding
# [1] = test system: Neu5Ac(a2-3)Gal(b1-4)GlcNAc(b1-2)Man(a1-3)[Neu5Ac(a2-6)Gal(b1-4)GlcNAc(b1-2)Man(a1-6)]Man(b1-4)GlcNAc(b1-4)GlcNAc; details: glycan notation: IUPAC condensed, linker removed
# In short: (§1)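 Glycan array binding is given as a within-array Z-score, which can be read as non-binding when negative. The arrays, 3228 of them, came from the Consortium for Functional Glycomics database and were retained only where the protein sequence was available. Z-scores were averaged across arrays of the same protein sequence at different concentrations or buffers and across linkers.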
# [2] = test system: Neu5Ac(a2-3)Gal(b1-4)GlcNAc(b1-2)[Neu5Ac(a2-3)Gal(b1-4)GlcNAc(b1-4)]Man(a1-3)[GlcNAc(b1-4)][Neu5Ac(a2-3)Gal(b1-4)GlcNAc(b1-2)[Neu5Ac(a2-3)Gal(b1-4)GlcNAc(b1-6)]Man(a1-6)]Man(b1-4)GlcNAc(b1-4)GlcNAc; details: glycan notation: IUPAC condensed, linker removed
# In short: as §1
# [3] = test system: Neu5Ac(a2-3)Gal(b1-3)[Neu5Ac(a2-3)Gal(b1-4)]GlcNAc; details: glycan notation: IUPAC condensed, linker removed
# In short: as §1
# [4] = test system: Neu5Ac(a2-3)Gal(b1-3)[Fuc(a1-4)]GlcNAc; details: glycan notation: IUPAC condensed, linker removed
# In short: as §1
# [5] = test system: Neu5Ac(a2-3)Gal(b1-3)GlcNAc(b1-3)GalNAc; details: glycan notation: IUPAC condensed, linker removed
# In short: as §1
# [6] = test system: Neu5Ac(a2-3)Gal(b1-4)GlcNAc(b1-2)Man(a1-3)[GlcNAc(b1-2)Man(b1-4)GlcNAc(b1-2)Man(a1-6)]Man(b1-4)GlcNAc(b1-4)GlcNAc; details: glycan notation: IUPAC condensed, linker removed
# In short: as §1
# [7] = test system: Neu5Ac(a2-3)Gal(b1-3)GlcNAc; details: glycan notation: IUPAC condensed, linker removed
# In short: as §1
# [8] = test system: Neu5Ac(a2-3)Gal(b1-4)GlcNAc(b1-3)Gal(b1-3)GlcNAc; details: glycan notation: IUPAC condensed, linker removed
# In short: as §1
# [9] = test system: Neu5Ac(a2-3)Gal(b1-3)GlcNAc(b1-2)Man; details: glycan notation: IUPAC condensed, linker removed
# In short: as §1
# [10] = test system: Neu5Ac(a2-3)Gal(b1-3)GlcNAc(b1-6)GalNAc; details: glycan notation: IUPAC condensed, linker removed; mutation: R125K
# In short: as §1
# [11] = test system: Neu5Ac(a2-3)Gal(b1-3)[GlcNAc(b1-6)]GalNAc; details: glycan notation: IUPAC condensed, linker removed; mutation: R125K
# In short: as §1
# [12] = test system: Neu5Ac(a2-3)Gal(b1-4)GlcNAc(b1-2)Man(a1-3)[GlcNAc(b1-4)][Neu5Ac(a2-3)Gal(b1-4)GlcNAc(b1-2)Man(a1-6)]Man(b1-4)GlcNAc(b1-4)GlcNAc; details: glycan notation: IUPAC condensed, linker removed
# In short: as §1
# [13] = test system: Neu5Ac(a2-3)Gal(b1-4)GlcNAc(b1-2)Man(a1-3)[Neu5Ac(a2-3)Gal(b1-4)GlcNAc(b1-2)Man(a1-6)]Man(b1-4)GlcNAc(b1-4)[Fuc(a1-6)]GlcNAc; details: glycan notation: IUPAC condensed, linker removed; mutation: R125K
# In short: as §1
# [14] = test system: Neu5Ac(a2-3)Gal(b1-4)GlcNAc(b1-2)[Neu5Ac(a2-3)Gal(b1-4)GlcNAc(b1-4)]Man(a1-3)[GlcNAc(b1-4)][Neu5Ac(a2-3)Gal(b1-4)GlcNAc(b1-4)Man(a1-6)]Man(b1-4)GlcNAc(b1-4)GlcNAc; details: glycan notation: IUPAC condensed, linker removed; mutation: R125K
# In short: as §1
# [15] = test system: Neu5Ac(a2-3)Gal(b1-4)GlcNAc(b1-2)[Neu5Ac(a2-3)Gal(b1-4)GlcNAc(b1-6)]Man(a1-6)[Neu5Ac(a2-3)Gal(b1-4)GlcNAc(b1-2)Man(a1-3)]Man(b1-4)GlcNAc(b1-4)GlcNAc; details: glycan notation: IUPAC condensed, linker removed
# In short: as §1
# [16] = test system: Neu5Ac(a2-3)Gal(b1-4)GlcNAc(b1-3)Gal(b1-4)GlcNAc(b1-2)Man(a1-3)[Neu5Ac(a2-3)Gal(b1-4)GlcNAc(b1-3)Gal(b1-4)GlcNAc(b1-2)Man(a1-6)]Man(b1-4)GlcNAc(b1-4)GlcNAc; details: glycan notation: IUPAC condensed, linker removed; mutation: R125K
# In short: as §1
# [17] = test system: Neu5Ac(a2-3)Gal(b1-3)[Neu5Ac(a2-6)]GalNAc; details: glycan notation: IUPAC condensed, linker removed
# In short: as §1
# [18] = test system: Neu5Ac(a2-3)Gal(b1-3)GlcNAc6S; details: glycan notation: IUPAC condensed, linker removed
# In short: as §1
# [19] = test system: Neu5Ac(a2-3)Gal(b1-3)GlcNAc(b1-3)Gal(b1-4)GlcNAc; details: glycan notation: IUPAC condensed, linker removed
# In short: as §1
# [20] = test system: Neu5Ac(a2-3)Gal(b1-4)GlcNAc(b1-3)Gal(b1-4)GlcNAc(b1-3)Gal(b1-4)GlcNAc(b1-2)Man(a1-3)[Neu5Ac(a2-3)Gal(b1-4)GlcNAc(b1-3)Gal(b1-4)GlcNAc(b1-3)Gal(b1-4)GlcNAc(b1-2)Man(a1-6)]GalNAc; details: glycan notation: IUPAC condensed, linker removed
# In short: as §1
# Avaren (Actinomycete K97), sequence (chain, as listed by the source): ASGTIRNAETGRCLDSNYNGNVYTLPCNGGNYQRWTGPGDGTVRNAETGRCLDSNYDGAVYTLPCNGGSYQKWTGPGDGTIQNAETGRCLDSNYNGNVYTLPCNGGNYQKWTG
# PILRa (Mus musculus), Q2YSF3, sequence (Q2YSF3 entry or part of it): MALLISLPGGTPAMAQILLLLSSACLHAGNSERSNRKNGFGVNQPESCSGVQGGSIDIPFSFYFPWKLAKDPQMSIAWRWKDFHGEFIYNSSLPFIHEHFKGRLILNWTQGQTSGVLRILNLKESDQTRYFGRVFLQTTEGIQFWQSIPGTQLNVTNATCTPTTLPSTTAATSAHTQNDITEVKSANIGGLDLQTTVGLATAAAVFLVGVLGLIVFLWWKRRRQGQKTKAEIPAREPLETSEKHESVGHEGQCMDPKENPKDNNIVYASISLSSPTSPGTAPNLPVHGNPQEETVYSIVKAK
# Neurocan (Homo sapiens), O14594, sequence (O14594 other isoform, or with tags, fused parts or gaps): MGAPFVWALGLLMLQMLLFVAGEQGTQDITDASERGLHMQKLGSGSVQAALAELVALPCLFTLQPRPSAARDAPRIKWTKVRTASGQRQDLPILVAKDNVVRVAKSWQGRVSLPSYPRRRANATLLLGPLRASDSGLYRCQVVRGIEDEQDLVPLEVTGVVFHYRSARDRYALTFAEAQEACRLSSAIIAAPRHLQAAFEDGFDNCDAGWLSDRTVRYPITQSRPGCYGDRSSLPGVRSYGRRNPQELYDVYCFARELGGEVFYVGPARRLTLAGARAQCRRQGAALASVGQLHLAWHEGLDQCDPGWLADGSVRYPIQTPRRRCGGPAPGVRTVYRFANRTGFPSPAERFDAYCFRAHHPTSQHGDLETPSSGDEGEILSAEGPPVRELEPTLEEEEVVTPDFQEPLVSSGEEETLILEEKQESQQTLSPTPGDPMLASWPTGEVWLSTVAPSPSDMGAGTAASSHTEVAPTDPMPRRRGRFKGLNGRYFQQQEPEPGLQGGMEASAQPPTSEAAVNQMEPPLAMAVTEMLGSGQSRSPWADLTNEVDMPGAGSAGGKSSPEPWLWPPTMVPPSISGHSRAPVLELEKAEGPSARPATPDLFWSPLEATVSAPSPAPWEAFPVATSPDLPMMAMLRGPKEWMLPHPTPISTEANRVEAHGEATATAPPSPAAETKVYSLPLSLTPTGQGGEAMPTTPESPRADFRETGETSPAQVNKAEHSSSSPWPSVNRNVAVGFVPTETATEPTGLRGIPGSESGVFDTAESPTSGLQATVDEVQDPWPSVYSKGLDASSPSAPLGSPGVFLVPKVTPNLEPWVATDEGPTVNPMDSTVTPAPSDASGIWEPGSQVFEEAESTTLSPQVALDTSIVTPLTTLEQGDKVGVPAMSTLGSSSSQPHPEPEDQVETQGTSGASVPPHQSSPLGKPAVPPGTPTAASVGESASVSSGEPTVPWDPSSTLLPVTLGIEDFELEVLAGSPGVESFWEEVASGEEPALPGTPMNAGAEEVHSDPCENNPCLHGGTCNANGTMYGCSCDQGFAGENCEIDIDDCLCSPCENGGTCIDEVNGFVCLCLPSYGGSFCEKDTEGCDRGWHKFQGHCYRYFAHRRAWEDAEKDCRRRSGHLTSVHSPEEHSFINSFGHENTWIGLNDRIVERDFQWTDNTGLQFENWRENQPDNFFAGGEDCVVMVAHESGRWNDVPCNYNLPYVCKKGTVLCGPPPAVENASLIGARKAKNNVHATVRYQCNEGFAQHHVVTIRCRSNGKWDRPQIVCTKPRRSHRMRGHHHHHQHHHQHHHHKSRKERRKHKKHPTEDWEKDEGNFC
# PILRb (Mus musculus), Q2YSF2, sequence (Q2YSF2 entry or part of it): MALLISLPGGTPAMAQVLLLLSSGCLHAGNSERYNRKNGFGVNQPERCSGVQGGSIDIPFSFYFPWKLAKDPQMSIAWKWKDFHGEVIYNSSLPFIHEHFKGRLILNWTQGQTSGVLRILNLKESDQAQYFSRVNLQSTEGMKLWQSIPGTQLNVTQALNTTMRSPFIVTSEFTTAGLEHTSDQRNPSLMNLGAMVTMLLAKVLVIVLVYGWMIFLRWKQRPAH
# wLAT-1A (Homo sapiens), Q01650, sequence (Q01650 whole entry): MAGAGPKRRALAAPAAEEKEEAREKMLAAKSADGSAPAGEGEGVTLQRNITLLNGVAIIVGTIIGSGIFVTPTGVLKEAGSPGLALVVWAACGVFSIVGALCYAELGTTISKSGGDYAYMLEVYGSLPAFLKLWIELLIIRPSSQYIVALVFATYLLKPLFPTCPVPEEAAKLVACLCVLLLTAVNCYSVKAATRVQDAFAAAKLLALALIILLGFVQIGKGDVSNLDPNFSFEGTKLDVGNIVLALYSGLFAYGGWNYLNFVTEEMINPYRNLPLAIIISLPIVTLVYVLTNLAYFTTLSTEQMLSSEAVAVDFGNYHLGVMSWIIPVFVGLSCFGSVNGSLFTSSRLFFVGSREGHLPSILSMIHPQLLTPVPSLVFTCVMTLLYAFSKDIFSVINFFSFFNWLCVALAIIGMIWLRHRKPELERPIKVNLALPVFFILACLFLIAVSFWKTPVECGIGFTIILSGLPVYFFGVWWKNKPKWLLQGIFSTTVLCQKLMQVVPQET
# C3b (Homo sapiens), P01024, sequence (P01024 23-667): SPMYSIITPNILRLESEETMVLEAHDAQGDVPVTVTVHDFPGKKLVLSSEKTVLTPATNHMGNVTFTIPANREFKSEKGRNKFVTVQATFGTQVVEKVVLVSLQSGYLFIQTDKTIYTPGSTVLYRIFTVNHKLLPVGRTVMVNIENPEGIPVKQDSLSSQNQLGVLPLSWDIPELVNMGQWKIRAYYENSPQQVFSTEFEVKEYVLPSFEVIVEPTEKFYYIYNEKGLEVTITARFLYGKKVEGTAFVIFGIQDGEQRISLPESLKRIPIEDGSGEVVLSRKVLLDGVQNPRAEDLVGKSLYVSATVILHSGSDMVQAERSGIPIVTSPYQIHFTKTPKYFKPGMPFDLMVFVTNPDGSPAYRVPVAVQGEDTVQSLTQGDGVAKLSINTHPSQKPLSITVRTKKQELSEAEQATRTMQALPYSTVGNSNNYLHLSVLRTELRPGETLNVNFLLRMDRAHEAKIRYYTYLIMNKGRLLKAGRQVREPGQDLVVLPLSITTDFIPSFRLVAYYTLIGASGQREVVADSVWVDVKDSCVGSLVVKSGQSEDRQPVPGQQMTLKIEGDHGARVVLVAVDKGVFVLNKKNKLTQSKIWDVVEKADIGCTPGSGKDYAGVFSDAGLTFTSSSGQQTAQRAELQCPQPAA
# 6RG (Lolium perenne), sequence (chain, as listed by the source): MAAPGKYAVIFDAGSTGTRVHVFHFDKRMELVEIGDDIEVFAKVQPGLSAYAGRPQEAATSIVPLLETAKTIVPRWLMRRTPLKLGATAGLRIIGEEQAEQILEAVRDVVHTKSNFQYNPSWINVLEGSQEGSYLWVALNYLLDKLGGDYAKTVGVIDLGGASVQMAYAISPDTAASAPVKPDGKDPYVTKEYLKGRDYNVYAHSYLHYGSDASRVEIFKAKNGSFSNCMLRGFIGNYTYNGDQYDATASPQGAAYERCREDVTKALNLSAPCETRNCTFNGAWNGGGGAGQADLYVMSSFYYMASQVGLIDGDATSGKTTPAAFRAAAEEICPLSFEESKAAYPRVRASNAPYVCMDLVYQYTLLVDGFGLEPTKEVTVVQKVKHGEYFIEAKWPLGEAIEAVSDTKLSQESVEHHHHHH
# Aggrecan (Rattus norvegicus), NP_071526, sequence (chain, as listed by the source): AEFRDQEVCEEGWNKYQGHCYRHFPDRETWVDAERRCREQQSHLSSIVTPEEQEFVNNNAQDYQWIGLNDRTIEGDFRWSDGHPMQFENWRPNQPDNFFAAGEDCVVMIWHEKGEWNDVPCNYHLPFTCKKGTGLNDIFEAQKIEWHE
# SRLC (Mus musculus), Q8VIF6, sequence (Q8VIF6 other isoform, or with tags, fused parts or gaps): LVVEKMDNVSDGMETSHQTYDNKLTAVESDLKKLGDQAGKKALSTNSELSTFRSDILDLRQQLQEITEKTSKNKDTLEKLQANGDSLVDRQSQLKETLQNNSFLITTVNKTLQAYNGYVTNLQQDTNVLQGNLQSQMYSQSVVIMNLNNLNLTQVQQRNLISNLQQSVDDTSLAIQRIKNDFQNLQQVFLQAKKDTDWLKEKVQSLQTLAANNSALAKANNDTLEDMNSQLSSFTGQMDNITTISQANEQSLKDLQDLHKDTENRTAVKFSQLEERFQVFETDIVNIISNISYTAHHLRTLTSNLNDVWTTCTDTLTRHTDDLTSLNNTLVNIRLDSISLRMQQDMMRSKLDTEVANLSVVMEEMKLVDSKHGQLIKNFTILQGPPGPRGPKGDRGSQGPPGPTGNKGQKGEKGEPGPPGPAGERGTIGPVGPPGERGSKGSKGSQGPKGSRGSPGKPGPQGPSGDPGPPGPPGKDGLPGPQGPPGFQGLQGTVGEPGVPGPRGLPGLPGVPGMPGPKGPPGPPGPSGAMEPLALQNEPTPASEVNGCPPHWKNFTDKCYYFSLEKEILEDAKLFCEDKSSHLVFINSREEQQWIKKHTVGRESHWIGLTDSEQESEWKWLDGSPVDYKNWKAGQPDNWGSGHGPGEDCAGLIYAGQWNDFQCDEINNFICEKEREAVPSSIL
substance,measurement,setting,value
6RG (Lolium perenne),glycan array binding signal (z-score),[1],-0.191
MpAFP RI GFP (Marinomonas primoryensis),glycan array binding signal (z-score),[2],-0.808
"C3b (Homo sapiens), P01024",glycan array binding signal (z-score),[3],-0.041
"Aggrecan (Rattus norvegicus), NP_071526",glycan array binding signal (z-score),[4],-0.038
"PILRb (Mus musculus), Q2YSF2",glycan array binding signal (z-score),[5],-0.463
same,glycan array binding signal (z-score),[6],-0.119
"Neurocan (Homo sapiens), O14594",glycan array binding signal (z-score),[7],2.76
same,glycan array binding signal (z-score),[8],0.948
"Siglec-8 (Homo sapiens), Q9NYZ4",glycan array binding signal (z-score),[9],1.28
same,glycan array binding signal (z-score),[10],0.063
same,glycan array binding signal (z-score),[7]; mutation: R125K,-0.024
same,glycan array binding signal (z-score),[11],-0.157
same,glycan array binding signal (z-score),[12],-0.203
same,glycan array binding signal (z-score),[13],0.029
same,glycan array binding signal (z-score),[14],0.406
same,glycan array binding signal (z-score),[15],0.635
same,glycan array binding signal (z-score),[16],-0.161
"SRLC (Mus musculus), Q8VIF6",glycan array binding signal (z-score),[17],-0.214
"PILRa (Mus musculus), Q2YSF3",glycan array binding signal (z-score),[18],-0.412
same,glycan array binding signal (z-score),[17],3.58
same,glycan array binding signal (z-score),[6],-0.185
Avaren (Actinomycete K97),glycan array binding signal (z-score),[19],-0.128
same,glycan array binding signal (z-score),[17],-0.174
same,glycan array binding signal (z-score),[1],-0.137
same,glycan array binding signal (z-score),[20],0.039
"wLAT-1A (Homo sapiens), Q01650",glycan array binding signal (z-score),[7],-0.345
